From PubChem BioAssay AID778 (Sanford-Burnham Center for Chemical Genomics, 2007)
Among all 96,000 compounds or so, about 20,000 (21%) were called active.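 How the source made its calls: active means CYP2C19 inhibition above a set limit at 5 µM in the primary screen (cut at about 50% in these data); inactive means the rest.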 Not all results are given here.

Molecular target: Cytochrome P450 2C19 (Homo sapiens) (UniProt P33261)
Assay: blockers of cytochrome P450 2C19 activity – biochemical, luminescence, ADME assay, primary screen (AID 778);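 further: plate controls were negative control wells for no effect and 2.5 mM tranylcypromine positive control for full effect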
Conditions: CYP2C19 Supersomes, luciferin-H EGE luminescence, 30 min; at 5 µM; stronger effect = higher value

Cytochrome P450 2C19 (Homo sapiens), sequence (P33261 whole entry, looked up): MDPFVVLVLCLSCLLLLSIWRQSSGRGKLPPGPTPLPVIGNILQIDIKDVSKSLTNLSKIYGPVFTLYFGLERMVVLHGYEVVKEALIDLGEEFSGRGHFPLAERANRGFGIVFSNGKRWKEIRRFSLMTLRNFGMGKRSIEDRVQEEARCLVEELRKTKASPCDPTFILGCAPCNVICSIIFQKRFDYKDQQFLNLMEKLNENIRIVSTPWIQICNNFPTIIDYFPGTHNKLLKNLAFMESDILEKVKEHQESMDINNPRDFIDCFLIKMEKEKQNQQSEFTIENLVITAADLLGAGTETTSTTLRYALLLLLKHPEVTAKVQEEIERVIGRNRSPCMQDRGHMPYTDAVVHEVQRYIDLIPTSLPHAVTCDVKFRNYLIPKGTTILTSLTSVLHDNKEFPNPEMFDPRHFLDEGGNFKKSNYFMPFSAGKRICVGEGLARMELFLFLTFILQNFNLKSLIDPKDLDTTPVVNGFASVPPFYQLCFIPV

| SMILES | inhibition |
| --- | --- |
| CN1CCCc2cc(C#N)c(=O)[nH]c21 | 10.9% (inactive) |
| CCn1ncc(C2=NOC(C(=O)N3CCN(c4ccccc4)CC3)C2)c1C (stereo unspecified) | -20.9% (inactive) |
| CCCc1[nH]nc2c1C(c1ccc(Br)s1)C(C#N)=C(N)O2 (stereo unspecified) | 34.4% (inactive) |
| CN=C1SC(CC(=O)Nc2ccc(C(=O)O)cc2)C(=O)N1C (stereo unspecified) | -4.9% (inactive) |
| CCc1nnc(NC(=O)c2ccc(S(=O)(=O)NC3CCCCC3)cc2)s1 | 14.5% (inactive) |
| Cc1ccc(S(=O)(=O)NCc2cn3ccsc3n2)c(C)c1 | 11.3% (inactive) |
| CC1CCc2c(sc(NC(=O)c3ccc(Cn4cc(Br)cn4)o3)c2C(N)=O)C1 (stereo unspecified) | 28.9% (inactive) |
| O=S1(=O)CC(NCc2ccccc2)C(Nc2ccc(Cl)cc2)C1 (stereo unspecified) | 46.7% (inactive) |
| O=C(COc1cccc(-n2cnnn2)c1)NCCC1=CCCCC1 | 89.3% (active) |
| CCC1CCCCN1CCNS(=O)(=O)c1ccc2c(c1)CCN2C(C)=O (stereo unspecified) | -3.7% (inactive) |
| COc1ccc(N2CCN(C(=O)CSc3ncnc4c3cnn4-c3ccc(OC)cc3)CC2)cc1 | 5.1% (inactive) |
| CC(C)(C)C(=O)Nc1ccc(C(=O)N/N=C/c2ccccc2OC(=O)c2ccc(Cl)cc2Cl)cc1 | 42.1% (inactive) |
| COc1ccc2occ(C(=O)c3ccc(N=C(C)N(C)C)cc3)c2c1 | 30.2% (inactive) |
| Cc1cccc2cc(C#N)c(N3CCCC3)nc12 | 1.4% (inactive) |
| CC1CCN(c2nc3c(c(=O)[nH]c(=O)n3C)n2CCCc2ccccc2)CC1 | 18.4% (inactive) |
| CCC1CCCCN1C(=O)Nc1cccc(NC(=O)N2CCCCC2CC)c1 (stereo unspecified) | -10.7% (inactive) |
| Cn1c(C(=O)OC(C(=O)NC2CCCCC2)c2ccccn2)cc2sccc21 (stereo unspecified) | 67.2% (active) |
| CCOC(=O)c1c(C(C#N)C#N)cc(C)nc1C | -4.1% (inactive) |
| O=C(COC(=O)c1ccc(Oc2ccccc2)cc1)Nc1nnc(-c2ccccc2)o1 | 34.2% (inactive) |
| CC(=O)c1cccc(NC(=O)C2CCCN2S(=O)(=O)c2cccc3nsnc23)c1 (stereo unspecified) | 22.5% (inactive) |
| CC(C)Cn1c(CN(Cc2ccccc2)Cc2ccccc2)nc2c1c(=O)n(C)c(=O)n2C | 17.7% (inactive) |

| SMILES | inhibition |
| --- | --- |
| CCOC(=O)c1cnc(SCC(=O)Nc2cccc(OC)c2)nc1N | -12.1% (inactive) |
| CCCc1cc(=O)[nH]c(SCc2ccc(C#N)cc2)n1 | 65.1% (active) |
| CC(C)(C)c1cc(C(=O)NCc2cccnc2)ccn1 | 46.9% (inactive) |
| CC(=O)Nn1cc2c(=O)n(C)c(=O)n(C)c2c1 | -4.8% (inactive) |
| CC(O)CN(Cc1ccc(Cl)cc1)CC(C)O (stereo unspecified) | -2.3% (inactive) |
| Cc1ccc(N)cc1-n1c(C)ccc1C | 23.2% (inactive) |
| CCOC(=O)Nc1ccccc1N1C(=O)c2ccccc2C1=O | 1.6% (inactive) |
| COc1ccc(C2C(C#N)=C(N)Oc3cc(N)ccc32)cc1OC (stereo unspecified) | 74.9% (active) |
| CCOC(=O)C1CCN(Cc2coc3ccc(Cl)cc3c2=O)CC1 | 6.5% (inactive) |
| CCc1ccccc1NC(=O)CSc1nnc([C@@H](NC(=O)OC(C)(C)C)C(C)C)o1 | 8% (inactive) |
| O=C1CCCC2=C1C(c1ccccc1)n1c(s/c(=C/c3cccc(F)c3)c1=O)=N2 (stereo unspecified) | 34.6% (inactive) |
| Cn1c(=O)c2c(nc(SCCNS(=O)(=O)c3ccccc3)n2C)n(C)c1=O | 73.3% (active) |
| COc1ccc(Cl)cc1C(=O)NCc1cn(C)nc1C | 10.4% (inactive) |
| O=C(CSCc1ccccc1)N1CCc2ccccc21 | 51.6% (active) |
| CCOc1ccccc1NC(=O)Nc1cc(OC)ccc1OC | 1.1% (inactive) |
| CC(=O)N1CCN(CCN=CC2=C(O)CC(C)(C)CC2=O)CC1 | -18.4% (inactive) |
| Cc1c(-c2ccccc2)nc(N)c(C#N)c1-c1cccs1 | 0.7% (inactive) |
| CCOc1ccc2nc(N3CCCN(C(=O)Nc4ccccc4C)CC3)c(C#N)cc2c1 | 89.4% (active) |
| Cc1noc(C)c1C(=O)N1CCOCC1 | -2.1% (inactive) |
| Cc1cn(COC/C=C/c2ccccc2)c(=O)[nH]c1=O | 24.1% (inactive) |
| COc1ccc(N/N=C2/CCCCC2=O)cc1 | 3.1% (inactive) |

| SMILES | inhibition |
| --- | --- |
| NC(=O)CSC1=Nc2ccccc2C2=NC(CCC(=O)NCc3ccc(F)cc3)C(=O)N12 (stereo unspecified) | 47.9% (inactive) |
| O=C1N=C(N2CCCC2)S/C1=C\c1cccc(Br)c1 | 58.2% (active) |
| Cc1ccc(S(=O)(=O)N(C)CC(=O)NC2CCCC2)cc1 | 11.9% (inactive) |
| CCOC(=O)c1cnc(SCC(=O)NCc2ccco2)nc1N | -1.2% (inactive) |
| COC(=O)CSc1snnc1-c1ccc(Cl)c(Cl)c1 | 44.8% (inactive) |
| O=C(NCCCn1ccnc1)Nc1ccc(Cl)cc1Cl | 97.4% (active) |
| Cn1nc(C(F)(F)F)c2cc(NC(=O)OCC(C)(C)C)sc21 | 34.6% (inactive) |
| COC(=O)c1ccc(NC(=O)c2ccco2)cc1 | 53.1% (active) |
| CCC(Oc1ccccc1)C(=O)NCc1cccnc1 (stereo unspecified) | 67.7% (active) |
| O=C(NCC1CCCO1)/C(=C\c1ccco1)NC(=O)c1ccccc1 (stereo unspecified) | -11.9% (inactive) |
| CN(C(=O)CC(NC(=O)c1ccccc1)(c1ccccc1)c1ccccc1)c1ccccc1 | 36.4% (inactive) |
| CN1CCN(Cc2c(O)ccc3c2oc(=O)c2ccccc23)CC1 | -0.1% (inactive) |
| O=C(C1CCCO1)N(Cc1ccccc1)c1ccccc1 (stereo unspecified) | 0% (inactive) |
| CC(=O)c1c(N2CCOCC2)nc(=S)n(-c2cc(C)ccc2C)c1C | -10.5% (inactive) |
| CCOC(=O)CNC(=O)CSc1nnnn1-c1cc(C)ccc1C | 13.5% (inactive) |
| CC(C)c1ccc(/C=C/C(=O)NNC(=O)c2cccnc2)cc1 | 1.1% (inactive) |
| O=C(CCc1ccc(S(=O)(=O)NC2CCCCC2)cc1)NCc1ccccc1 | 63.1% (active) |
| COc1ccc(C2C(C(=O)N3CCN(c4ccc(OC)cc4)CC3)c3ccccc3C(=O)N2C)cc1 (stereo unspecified) | 2.6% (inactive) |
| Cc1ccc(-c2nn(-c3ccccc3)cc2CN(Cc2ccccc2)C(=O)CCC(=O)O)o1 | 23.4% (inactive) |
